Records with an inconclusive call do not appear. The source made the active and inactive calls. Unless noted, calls follow the shape of the dose curve; as a rule, active = well fitted curve in the direction sought with a large enough effect in the repeat runs; inconclusive = weak or mixed curves; inactive = no such curve, though single readings can be large; an effect the other way counts as inactive or inconclusive.

A short description of experiment [1]: qHTS assay to identify aromatase inhibitors - cell viability counter screen (AID 743084).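 Also: cells stimulated with testosterone during compound exposure; nearly all actives have a fitted effect of over 55% in size.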 Also: potency is read from the fitted curve at half-maximal effect. On the technique in general: qHTS replaces the single test concentration by a dilution series.
Experiment [2] has as its target Aryl hydrocarbon receptor (Homo sapiens) (UniProt P35869). The experiment in a line: qHTS assay to identify small molecule that activate the aryl hydrocarbon receptor (AhR) signaling pathway (AID 743085).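 Also: HG2L7.5c1 human HepG2 liver cells with stably integrated DRE-driven firefly reporter; series mostly up to about 70 µM; nearly all actives have a fitted effect of over 15% in size.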 A digest of the protocol:
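24 h compound exposure, 37C, HepG2-derived HG2L7.5c1 cells with DRE-responsive luciferase. Readouts: fluorescence viability, then luminescence at room temperature after 30 min.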

Experiment [3] in a line: qHTS assay to identify small molecule antagonists of the peroxisome proliferator-activated receptor gamma (PPARg) signaling pathway - cell viability counter screen (AID 743194). Also: nearly all actives have a fitted effect of over 55% in size. Also: potency is read from the fitted curve at half-maximal effect. A digest of the protocol: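 Cytotoxicity counter screen in PPARg-bla HEK293H cells, same wells as reporter assay. Compounds plus 50 nM rosiglitazone (final) for 17 h at 37 C, then viability read by CellTiter-Glo luminescence.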

A short description of experiment [4]: qHTS assay for small molecule agonists of the antioxidant response element (ARE) signaling pathway - cell viability counter screen (AID 743203; calls by dose curve; also: nearly all actives have a fitted effect of over 55% in size; also: potency is read from the fitted curve at half-maximal effect). The procedure, abridged:
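Following 16 hrs of compound treatment at 37C, HepG2 cells with an ARE-controlled beta-lactamase gene were lysed with CellTiter-Glo. Luminescence was read after 30 min at room temperature.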

The nature of experiment [5]: qHTS assay for small molecule activators of the heat shock response signaling pathway - cell viability counter screen (AID 743209). Also: nearly all actives have a fitted effect of over 50% in size. Also: potency is read from the fitted curve at half-maximal effect. The procedure, abridged: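 Readout: CellTiter-Glo luminescence, 30 min at room temperature. System: HSE-bla HeLa cells, 1500/well, plated overnight. Treatment: compounds in DMSO, 5 h at 37 C.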
A short description of experiment [6]: qHTS assay to identify small molecule agonists of the peroxisome proliferator-activated receptor delta (PPARd) signaling pathway - cell viability counter screen (AID 743211). Also: nearly all actives have a fitted effect of over 55% in size. Also: potency is read from the fitted curve at half-maximal effect. The procedure, abridged: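 Luminescent ATP viability assay (CellTiter-Glo, 30 min RT) in UAS-bla HEK293H cells carrying the PPAR delta reporter construct, 3000 cells/well, after a 17 h compound treatment at 37 C.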

Experiment [7] in a line: qHTS assay to identify small molecule antagonists of the peroxisome proliferator-activated receptor delta (PPARd) signaling pathway - cell viability counter screen (AID 743213). Also: nearly all actives have a fitted effect of over 50% in size. Also: potency is read from the fitted curve at half-maximal effect. A digest of the protocol: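 Cytotoxicity counter screen: CellTiter-Glo luminescence read 30 min after addition, in the same wells as the reporter assay. There, PPARd UAS-bla HEK293H cells (3000/well) were treated 17 h at 37 C with compound and 300 nM L165041.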

Experiment [8] can be described thus: qHTS assay to identify small molecule agonists of the farnesoid-X-receptor (FXR) signaling pathway - cell viability counter screen (AID 743218). Also: nearly all actives have a fitted effect of over 45% in size. Also: potency is read from the fitted curve at half-maximal effect. The procedure, abridged: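 Parallel cytotoxicity test: compound-treated (16 h, 37 C) HEK 293T FXR-bla reporter cells were lysed with CellTiter-Glo and luminescence recorded.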
Experiment [9] in a line: qHTS assay to identify small molecule antagonists of the farnesoid-X-receptor (FXR) signaling pathway - cell viability counter screen (AID 743221; active = well fitted cell-killing curve with a large enough effect in the repeat runs, not every such curve was filed as active; also: nearly all actives have a fitted effect of over 50% in size; also: potency is read from the fitted curve at half-maximal effect). The procedure, abridged:
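In GeneBLAzer FXR-UAS-bla HEK 293T cells stimulated with 50 uM chenodeoxycholic acid (final), compounds acted for 16 h at 37 C. Viability was assessed afterwards by CellTiter-Glo luminescence.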

The target in experiment [10] is Vitamin D3 receptor (Homo sapiens) (UniProt P11473). The experiment is described as follows: qHTS assay to identify small molecule antagonists of the vitamin D receptor (VDR) signaling pathway (AID 743223; active = well fitted inhibition curve with a large enough effect in the signal ratio in the repeat runs, not every such curve was filed as active; the % refers to the signal ratio; also: potency is read from the fitted curve at half-maximal effect). A digest of the protocol:
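Agonist 1alpha,25-dihydroxyvitamin D3 (3 nM in well) was added with each compound to VDR-bla cells preincubated 4 h. Cells stood 16 h at 37C, then FRET substrate 2 h at room temperature; fluorescence intensity recorded.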

Experiment [11] can be described thus: qHTS assay to identify small molecule that activate the aryl hydrocarbon receptor (AhR) signaling pathway - cell viability counter screen (AID 743086). Also: nearly all actives have a fitted effect of over 45% in size. Also: potency is read from the fitted curve at half-maximal effect. A digest of the protocol:
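HepG2-AhR-luc (HG2L7.5c1) cells, 4000/well, treated 24 h at 37 C with compound; viability measured as CellTiter-Fluor fluorescence after 30 min in the same wells as the luciferase read.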

Experiment [12] deals with Peroxisome proliferator-activated receptor gamma (Homo sapiens) (UniProt P37231). The experiment in a line: qHTS assay to identify small molecule agonists of the peroxisome proliferator-activated receptor gamma (PPARg) signaling pathway (AID 743094; active = well fitted activation curve with a large enough effect in the signal ratio in the repeat runs, not every such curve was filed as active; the % refers to the signal ratio). A digest of the protocol:
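Compounds dissolved in DMSO were added to PPARg UAS-bla HEK293H cells for 17 h at 37C, and reporter expression was quantified by fluorescence intensity after 1 h with LiveBLAzer B/G FRET substrate.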

Experiment [13] has the same target. The experiment is described as follows: qHTS assay to identify small molecule antagonists of the peroxisome proliferator-activated receptor gamma (PPARg) signaling pathway (AID 743191; calls by dose curve; also: series mostly up to about 63 µM; nearly all actives have a fitted effect of over 30% in size). A digest of the protocol: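 GeneBLAzer PPARg UAS-bla HEK293H cells, 5 h post-plating, exposed to compounds 17 h at 37C. LiveBLAzer B/G FRET substrate added for 1 h at room temperature; beta-lactamase reporter read by fluorescence intensity.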

Experiment [14] in a line: qHTS assay for small molecule activators of the heat shock response signaling pathway (AID 743210; active = well fitted activation curve with a large enough effect in the signal ratio in the repeat runs, with a control signal flat, not every such curve was filed as active; the % refers to the signal ratio;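 also: HeLa cells with beta-lactamase reporter driven by heat shock elements; series mostly up to about 63 µM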). The procedure, abridged: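 Quantitative high-throughput format using an engineered HeLa line in which heat shock response elements drive beta-lactamase; after 5 h with compound, cells received a B/G FRET substrate and fluorescence was read.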
The target of experiment [15] is Bile acid receptor (Homo sapiens) (UniProt Q96RI1). The experiment is described as follows: qHTS assay to identify small molecule antagonists of the farnesoid-X-receptor (FXR) signaling pathway (AID 743217; active = well fitted inhibition curve with a large enough effect in the signal ratio in the repeat runs, not every such curve was filed as active; the % refers to the signal ratio; also: potency is read from the fitted curve at half-maximal effect). A digest of the protocol: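 GeneBLAzer FXR-UAS-bla HEK 293T, CDCA-stimulated (50 uM final). Compound treatment 16 h, 37 °C. Detection: beta-lactamase cleavage of B/G FRET substrate, fluorescence.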
Chain of Bile acid receptor (Homo sapiens) (Q96RI1 whole entry, looked up): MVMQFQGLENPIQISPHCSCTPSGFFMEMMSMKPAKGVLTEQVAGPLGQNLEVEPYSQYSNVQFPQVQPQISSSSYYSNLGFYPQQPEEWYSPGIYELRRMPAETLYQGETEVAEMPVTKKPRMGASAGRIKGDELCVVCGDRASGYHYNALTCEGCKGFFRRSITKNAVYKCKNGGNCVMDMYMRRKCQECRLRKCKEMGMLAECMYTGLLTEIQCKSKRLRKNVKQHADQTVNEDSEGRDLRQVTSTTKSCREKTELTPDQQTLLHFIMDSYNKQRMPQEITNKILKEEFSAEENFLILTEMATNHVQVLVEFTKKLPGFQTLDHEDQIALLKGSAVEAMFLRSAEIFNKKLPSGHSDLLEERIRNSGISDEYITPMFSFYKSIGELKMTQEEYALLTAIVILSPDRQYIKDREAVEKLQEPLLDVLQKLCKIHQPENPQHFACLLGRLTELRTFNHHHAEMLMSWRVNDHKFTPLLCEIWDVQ

The nature of experiment [16]: qHTS assay for small molecule agonists of the antioxidant response element (ARE) signaling pathway (AID 743202; active = well fitted activation curve with a large enough effect in the signal ratio in the repeat runs, not every such curve was filed as active; the % refers to the signal ratio). The procedure, abridged: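 Agonist mode reporter screen: HepG2 cells with ARE-controlled beta-lactamase are incubated with test compounds for 16 h at 37 C, and beta-lactamase activity is measured as fluorescence of cleaved B/G FRET substrate.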
Experiment [17] concerns the target Peroxisome proliferator-activated receptor delta (Homo sapiens) (UniProt Q03181). The experiment in a line: qHTS assay to identify small molecule agonists of the peroxisome proliferator-activated receptor delta (PPARd) signaling pathway (AID 743212; calls by dose curve). The procedure, abridged:
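Quantitative high-throughput agonist screen in a HEK293H beta-lactamase reporter line under UAS control. Compounds in DMSO, at 37 C. Fluorescence read after 2 h with FRET substrate at room temperature.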

Experiment [18] has the same target. The experiment in a line: qHTS assay to identify small molecule antagonists of the peroxisome proliferator-activated receptor delta (PPARd) signaling pathway (AID 743215; active = well fitted inhibition curve with a large enough effect in the signal ratio in the repeat runs, not every such curve was filed as active; the % refers to the signal ratio;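 also: cells stimulated with agonist L165041 at 300 nM final during compound exposure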; also: potency is read from the fitted curve at half-maximal effect). A digest of the protocol:
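HEK293H UAS-bla, PPARd; agonist L165041 300 nM final with cpd in DMSO; 37 C 17 h; FRET substrate, RT 2 h; fluorescence intensity.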

Experiment [19] addresses Vitamin D3 receptor (Homo sapiens) (UniProt P11473). The experiment is described as follows: qHTS assay to identify small molecule agonists of the vitamin D receptor (VDR) signaling pathway (AID 743222; calls by dose curve). A digest of the protocol: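 In VDR-bla cells, compound-induced beta-lactamase expression is quantified by FRET substrate fluorescence. Treatment lasts 16 h at 37C; substrate develops 2 h at room temperature.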

The target in experiment [20] is Bile acid receptor (Homo sapiens) (UniProt Q96RI1). The experiment is described as follows: qHTS assay to identify small molecule agonists of the farnesoid-X-receptor (FXR) signaling pathway (AID 743220; active = well fitted activation curve with a large enough effect in the signal ratio in the repeat runs, not every such curve was filed as active; the % refers to the signal ratio). The procedure, abridged:
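Beta-lactamase reporter under UAS control in GeneBLAzer FXR HEK 293T cells (5000/well) measured with LiveBLAzer FRET substrate after 2 h at room temperature. Compound exposure lasted 16 h at 37C.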

Chain of Peroxisome proliferator-activated receptor delta (Homo sapiens) (Q03181 whole entry, looked up): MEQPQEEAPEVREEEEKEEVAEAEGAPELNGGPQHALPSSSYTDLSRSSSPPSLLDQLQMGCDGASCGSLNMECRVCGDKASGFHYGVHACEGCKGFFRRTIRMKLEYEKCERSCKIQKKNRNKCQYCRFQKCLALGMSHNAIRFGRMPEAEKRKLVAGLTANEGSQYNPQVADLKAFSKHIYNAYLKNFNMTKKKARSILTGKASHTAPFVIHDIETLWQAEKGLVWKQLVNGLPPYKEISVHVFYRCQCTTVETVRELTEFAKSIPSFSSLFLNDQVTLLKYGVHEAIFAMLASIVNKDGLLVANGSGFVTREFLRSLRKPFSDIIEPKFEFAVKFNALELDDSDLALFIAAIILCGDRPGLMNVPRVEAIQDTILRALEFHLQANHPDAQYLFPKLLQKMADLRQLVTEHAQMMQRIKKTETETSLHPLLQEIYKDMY
Chain of Vitamin D3 receptor (Homo sapiens) (P11473 whole entry, looked up): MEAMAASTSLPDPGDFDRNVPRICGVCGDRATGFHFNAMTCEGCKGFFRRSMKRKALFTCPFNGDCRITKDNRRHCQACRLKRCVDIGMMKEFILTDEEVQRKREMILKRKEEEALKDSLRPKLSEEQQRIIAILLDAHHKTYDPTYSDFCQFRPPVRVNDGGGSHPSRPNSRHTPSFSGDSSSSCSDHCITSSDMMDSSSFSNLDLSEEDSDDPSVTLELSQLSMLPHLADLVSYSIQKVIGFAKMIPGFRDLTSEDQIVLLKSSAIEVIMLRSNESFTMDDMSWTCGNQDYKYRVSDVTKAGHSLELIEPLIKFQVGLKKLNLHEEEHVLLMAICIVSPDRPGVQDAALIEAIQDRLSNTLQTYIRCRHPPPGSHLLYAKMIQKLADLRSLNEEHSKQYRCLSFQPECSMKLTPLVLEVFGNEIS
Chain of Peroxisome proliferator-activated receptor gamma (Homo sapiens) (P37231 whole entry, looked up): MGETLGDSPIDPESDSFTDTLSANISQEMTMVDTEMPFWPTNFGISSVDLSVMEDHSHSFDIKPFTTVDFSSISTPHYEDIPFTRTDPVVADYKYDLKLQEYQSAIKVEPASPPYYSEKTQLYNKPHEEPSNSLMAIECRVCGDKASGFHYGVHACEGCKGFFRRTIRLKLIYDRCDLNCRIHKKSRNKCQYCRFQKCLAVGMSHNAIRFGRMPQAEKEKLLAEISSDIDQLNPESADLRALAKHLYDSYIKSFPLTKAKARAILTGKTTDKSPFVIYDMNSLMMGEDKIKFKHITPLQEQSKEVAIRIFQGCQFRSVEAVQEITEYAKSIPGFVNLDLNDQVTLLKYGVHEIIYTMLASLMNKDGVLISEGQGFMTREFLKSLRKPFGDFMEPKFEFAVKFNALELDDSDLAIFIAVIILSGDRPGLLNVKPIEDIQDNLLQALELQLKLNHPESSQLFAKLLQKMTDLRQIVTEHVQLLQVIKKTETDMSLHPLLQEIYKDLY
Chain of Aryl hydrocarbon receptor (Homo sapiens) (P35869 whole entry, looked up): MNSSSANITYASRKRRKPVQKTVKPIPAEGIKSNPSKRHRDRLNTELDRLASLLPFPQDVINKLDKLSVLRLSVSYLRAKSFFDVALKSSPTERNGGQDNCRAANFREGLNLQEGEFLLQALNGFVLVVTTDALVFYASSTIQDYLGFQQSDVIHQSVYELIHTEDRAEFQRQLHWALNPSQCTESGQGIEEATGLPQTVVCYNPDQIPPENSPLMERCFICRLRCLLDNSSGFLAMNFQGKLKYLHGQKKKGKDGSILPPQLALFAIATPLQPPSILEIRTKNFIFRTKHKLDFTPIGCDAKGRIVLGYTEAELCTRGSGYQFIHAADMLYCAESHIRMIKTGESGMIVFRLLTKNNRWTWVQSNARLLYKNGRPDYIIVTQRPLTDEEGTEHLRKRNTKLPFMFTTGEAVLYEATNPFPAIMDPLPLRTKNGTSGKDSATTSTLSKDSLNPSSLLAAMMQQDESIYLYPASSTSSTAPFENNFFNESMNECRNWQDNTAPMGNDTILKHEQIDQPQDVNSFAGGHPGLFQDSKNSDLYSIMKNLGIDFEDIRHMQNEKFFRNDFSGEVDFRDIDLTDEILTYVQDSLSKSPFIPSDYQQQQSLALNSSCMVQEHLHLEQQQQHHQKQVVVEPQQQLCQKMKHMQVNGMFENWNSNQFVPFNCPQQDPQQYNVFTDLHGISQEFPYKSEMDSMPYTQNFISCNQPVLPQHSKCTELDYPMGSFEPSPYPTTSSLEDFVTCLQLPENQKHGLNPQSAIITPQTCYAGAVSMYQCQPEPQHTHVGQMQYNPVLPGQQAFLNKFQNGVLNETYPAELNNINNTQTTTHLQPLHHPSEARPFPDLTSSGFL

Consider `CCCCCCCCCCCCCCCCCC[N+](C)(C)Cc1ccccc1`, for which the Potency in [1] is 49 µM (active); in [3] it was 44.1 µM (active); in experiment [4], 19.5 µM (active); in [5], 27.8 µM (active); in experiment [6], 11.1 µM (active); in [7] it was 13.9 µM (active). For the same compound, the Potency in [8] is 19.7 µM (active); in experiment [9] it was 27.8 µM (active); in experiment [10], 22.1 µM (active). The Potency entry in experiment [2] was “inactive”.
Consider `CCN(C(=O)N(CC)c1ccccc1)c1ccccc1`, for which the Potency entry in experiment [1], in [11], in experiment [12], in experiment [13], in experiment [3] and in experiment [4] was “inactive” throughout. In addition, the Potency entry in [5], in [14], in [6], in experiment [8] and in experiment [9] was “inactive” each time.
Turning to `Cc1cc(O)c(C(C)(C)C)cc1C(C)(C)C`, the Potency was 54.5 µM (active) in [1]; 49 µM (active) in experiment [3]; 54.5 µM (active) in [4]; 43.6 µM (active) in [5]; 43.6 µM (active) in experiment [6]; 34.7 µM (active) in [7]. Moreover, the Potency in [15] is 49 µM (active); in experiment [8], 54.9 µM (active); in experiment [9], 49 µM (active). Also, the Potency result in experiment [2] is “inactive”.
Turning to `CC(NN)c1ccccc1` (centres undefined), the Potency result in experiment [1], in [11], in [12], in experiment [13], in experiment [3] and in experiment [16] was “inactive” in each case. For the same compound, the Potency result in experiment [4], in experiment [5], in experiment [14], in [6], in experiment [7] and in [8] was “inactive” each time. Further, the Potency result in [9] is “inactive”.
Turning to `O=C(c1ccc(O)cc1O)c1ccc(O)cc1O`, the Potency result in [1], in experiment [11], in [12], in experiment [3], in [4] and in experiment [5] was “inactive” throughout. Besides, the Potency result in experiment [6], in [17], in [18], in [15], in experiment [9] and in [19] was “inactive” in each case. In addition, the Potency result in [10] is “inactive”.
On to `CN1CCN(CCC(=O)N2c3ccccc3Sc3ccc(C(F)(F)F)cc32)CC1`, for which the Potency entry in experiment [1], in experiment [12], in experiment [5], in [14], in [17] and in experiment [19] was “inactive” throughout. Besides, the Potency in experiment [11] was 18.8 µM (active); in experiment [3] it was 33.5 µM (active); in experiment [4] it was 29.8 µM (active); in [7], 16.8 µM (active); in experiment [18] it was 29.8 µM (active); in [8], 21.1 µM (active). Further, the Potency in [9] is 33.5 µM (active).
In the case of `O=C(Nc1ccc(Oc2ccc(Cl)cc2)c(Cl)c1)c1cc(I)cc(I)c1O`, the Potency entry in experiment [1], in experiment [11], in experiment [12], in experiment [20], in experiment [19] and in [10] was “inactive” each time. For the same compound, the Potency in experiment [3] is 5.31 µM (active).
For `O=c1[nH]cnc2nc[nH]c12`, the Potency entry in experiment [1], in experiment [11], in experiment [12], in [3], in experiment [16] and in [4] was “inactive” in each case. For the same compound, the Potency entry in experiment [5], in experiment [14], in [6], in experiment [15], in [8] and in experiment [9] was “inactive” in each case.
`CC[C@H]1O[C@]2(CC[C@@H]1C)C[C@@H]1C[C@@H](C/C=C(\C)C[C@@H](C)/C=C/C=C3\CO[C@@H]4[C@H](O)C(C)=C[C@@H](C(=O)O1)[C@]34O)O2`: the Potency in experiment [1] is 27.1 µM (active); in experiment [3], 19.3 µM (active); in experiment [4] it was 21.5 µM (active); in experiment [5], 6.85 µM (active); in experiment [6], 17.2 µM (active); in [7] it was 15.3 µM (active). In addition, the Potency in experiment [8] was 21.7 µM (active); in [9] it was 17.2 µM (active). In addition, the Potency result in experiment [2] is “inactive”.
`CC(=O)S[C@@H]1CC2=CC(=O)CC[C@]2(C)[C@H]2CC[C@@]3(C)[C@@H](CC[C@@]34CCC(=O)O4)[C@H]12`: the Potency result in [1], in [2], in experiment [11], in experiment [14], in [6] and in experiment [7] was “inactive” throughout. For the same compound, the Potency entry in [8] is “inactive”.
Turning to `Cc1cc(O)c(C(C)(C)C)cc1Sc1cc(C(C)(C)C)c(O)cc1C`, the Potency in experiment [1] is 30.6 µM (active); in experiment [3], 10.9 µM (active); in experiment [4], 7.68 µM (active); in [5], 10.9 µM (active); in experiment [6], 3.88 µM (active); in experiment [7] it was 3.46 µM (active). Also, the Potency was 8.69 µM (active) in [8] and 9.75 µM (active) in experiment [9]. Also, the Potency result in experiment [2] is “inactive”.
